Experimental data: PubChem BioAssay (Tox21)
The source made the active and inactive calls. The call rests on the fitted dose curve; in most records, active means well fitted curve in the direction sought with a large enough effect in the repeat runs; inconclusive means weak or mixed curves; inactive means flat fitted curve, though single readings scatter.

Assay: qHTS assay to test for compound auto fluorescence at 535 nm (green) in HEK293 cells (AID 720680)
Conditions: green autofluorescence 485/535 nm; series mostly up to 91.3 µM
Source text: U.S. Tox21 Program National Center for Advancing Translational Sciences [NCATS] NIH Chemical Genomics Center [NCGC] U.S. Environmental Protection Agency [EPA] National Institutes of Environmental Health Sciences [NIEHS] National Toxicology Program [NTP] U.S. Food and Drug Administration [FDA] Tox21 Assay Overview: Compound auto fluorescence often interferes with screening of the compound library against various biological targets and signaling pathways. Some of these compounds may have fluorophoric properties. Such properties may interfere with the assay outputs resulting in false positives and/or negatives. To decrease such complications and ensure the compound activities are relevant in terms of biological response, the Tox21 10K compound library was screened for auto fluorescence. From the fluorophores used as reporter signals in our screening assays, the auto fluorescence equivalencies of compounds against three fluorophores have been evaluated: Triamterene, Fluorescein and Rose Bengal sodium for blue, green and red fluorescence, respectively. The fluorescence intensities were measured using Excitation/Emission wavelengths at 405/460nm, 485/535nm and 540/590nm for blue, green and red labels, respectively. This assay includes the green fluorescence data.
Tox21 Assay Protocol Summary: 2,000 HEK293 cells in 5 uL of culture medium containing 10% dialyzed FBS per well were dispensed into black wall/clear bottom 1536-well plates using a Multidrop Combi Dispenser (Thermo Scientific). The assay plates were incubated for 4-5 hr at 37C to allow cell attachment to the well bottom, followed by the transfer of 23 nL compound or DMSO vehicle by a pintool work station (Kalypsys, San Diego, CA). After the assay plates were incubated overnight at 37C and 5% CO2, fluorescence intensities in the assay plates were measured by an Envision (PerkinElmer, Shelton, CT) plate reader using three labels for measuring blue, green and red fluorescence at […] 460, 535 and 590nm respectively.

SMILES	outcome
Cc1ccc(N)c(N)c1	inactive
O=C(O)C(F)(F)C(F)(F)C(F)(F)C(F)(F)C(F)(F)C(F)(F)C(F)(F)F	inactive
COP(=O)(OC)OC	inactive
C#CCOS(=O)OC1CCCCC1Oc1ccc(C(C)(C)C)cc1 (stereo not given)	inactive
NNC(=S)NN	inactive
CCCCCCOC(=O)c1ccccc1C(=O)OCCCCCC	inactive
O=P(O)(O)CCCl	inactive
COC(=O)c1sccc1S(=O)(=O)NC(=O)Nc1nc(C)nc(OC)n1	inactive
ClC1C(Cl)C(Cl)C(Cl)C(Cl)C1Cl (stereo not given)	inactive
CCOc1cc(C=O)ccc1O	inactive
O=C(CCl)c1ccccc1	inactive
Cc1cc(Cl)ccc1OCCCC(=O)O	inactive
CCOP(=S)(OCC)O/N=C(\C#N)c1ccccc1	inactive
CCCCCc1cc(O)cc(O)c1	inactive
c1ccc(-c2cccc(-c3ccccc3)c2)cc1	inactive
CCCCC(CC)COC(=O)Cl (stereo not given)	inactive
CCC(C)(C)c1ccc(O)cc1	inactive
Nc1cccnc1	inactive
C=CCc1ccc(OC)cc1	inactive
CC(O)CCO (stereo not given)	inactive

SMILES	outcome
c1ccc(NNc2ccccc2)cc1	inactive
CCC(=O)O[C@H]1CC[C@H]2[C@@H]3CCC4=CC(=O)CC[C@]4(C)[C@H]3CC[C@]12C	inactive
C1=Cc2cccc3cccc1c23	inactive
CCCCN(CCCC)N=O	inactive
Nc1c(Cl)cc([N+](=O)[O-])cc1Cl	inactive
Oc1c(Cl)c(Cl)c(Cl)c(Cl)c1Cl	inactive
CC(C)Oc1cc(-n2nc(C(C)(C)C)oc2=O)c(Cl)cc1Cl	inactive
C=C(C)C(=O)OCC1CO1 (stereo not given)	inactive
CCN(CC)C(=O)/C(Cl)=C(\C)OP(=O)(OC)OC	inactive
CC(C)(OOC(C)(C)c1ccccc1)c1ccccc1	inactive
Cc1c(COC(=O)[C@@H]2[C@H](/C=C(\Cl)C(F)(F)F)C2(C)C)cccc1-c1ccccc1	inactive
COP(=S)(OC)Oc1cc(Cl)c(Cl)cc1Cl	inactive
Cc1cccc(N)c1N	inactive
NC(=S)Nc1ccccc1	inactive
Nc1ccc(-c2ccccc2)cc1	inactive
CC(C)c1ccc(CO)cc1	inactive
Cc1ccc2c(c1N)C(=O)c1ccccc1C2=O	inactive
c1nc[nH]n1	inactive
Cc1cc(C)cc(C)c1	inactive
O=C(Nc1ccc(Br)cc1)c1cc(Br)cc(Br)c1O	inactive
